Source: PubChem BioAssay
M1 antag – antagonists of rat M1 muscarinic receptor. Muscarinic acetylcholine receptor M1 (Rattus norvegicus), P08482. CHO-M1 cells, Fluo-4 calcium, ACh EC80 antagonist mode; active compounds read low. B-score at 10 µM. 3.4% of 64,000 active. AID 628, 2007;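 active = calcium fluorescence response, raw or row-and-column corrected B-score, differing from the plate sample mean either way at a set confidence level, mostly lower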
M1 agonist – M1 muscarinic receptor agonists, primary screen, CHO-M1 cells, Fluo-4 calcium, agonist mode; B-score at 10 µM; Fluo-4 calcium fluorescence; active compounds read high; 3% of 64,000 active; Muscarinic acetylcholine receptor M1;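 active = fluorescence rise, raw or as B-score row- and column-corrected plate score, outside the 99.7% band of its plate's samples, either direction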
Cav3 T inh – Cav3.2 calcium influx blockers – cell-based, Fluo-4 calcium fluorescence, FDSS, MLSMR library, primary screen | Voltage-dependent T-type calcium channel subunit alpha-1H (Homo sapiens), O95180 | Cav3.2-expressing cells; active compounds read low | B-score at 10 µM | 4% of 100,000 active | AID 449739, 2010;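 active = single-dose well whose peak fluorescence ratio is a statistical outlier from its plate by either plate-standardised score or position-corrected B-score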
PTK2B oligo ant – antagonists of Pyk2 self-association, primary screen, Q293 cells, FERM NanoBiT luminescence, HTS; Protein-tyrosine kinase 2-beta (Homo sapiens), Q14289; active compounds read low; z-score (the deposit names both 25 µM and 10 µM); 0.83% of 99,000 active; AID 1347419, 2020;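 active = Z-score of -3 or lower, scaled per plate to the spread of control and sample wells; inactive = z-score above -3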;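 note: negative z-score means lost luminescence so less FERM oligomerization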
Of the large screens only hits and unclear results are named; the others gave an inactive call. The list is not random: actives were taken first. Their share in the collection is about 7.1%.

Cc1ccc(-c2nc(CSCC(=O)N3CCN(C(=O)c4ccco4)CC3)c(C)o2)cc1	none (no result: PTK2B oligo ant)
CN(C)/C=N/c1cc(=O)[nH]c(=O)n1C	none (no result: M1 antag, M1 agonist, PTK2B oligo ant)
O=C(c1ccc(Cl)cc1)C1C2C(=O)N(c3ccccc3)C(=O)C2C2CCCN21 (centres undefined)	M1 agonist 15, Cav3 T inh -6.9
Cn1cnnc1SCc1ccc(C(=O)N=Nc2c(O)n(C)c3ccccc23)cc1	none (no result: M1 antag, M1 agonist, Cav3 T inh)
COCCn1c(SCC(=O)c2ccc(Cl)cc2)nnc1C(C)C	none
COCCN1C(=O)c2ccccc2C(C(=O)N2CCN(c3ccccc3)CC2)C1c1ccc(F)cc1 (centres undefined)	none (no result: M1 antag, M1 agonist)
Cc1ccc2[nH]c(=O)c3cc(C(=O)N(CCCOC(C)C)Cc4ccco4)sc3c2c1	none (no result: M1 antag, M1 agonist, PTK2B oligo ant)
O=C(Nc1nccs1)C(NS(=O)(=O)c1ccc(Br)s1)c1ccccc1 (centres undefined)	Cav3 T inh -5.8
O=C(c1ccccc1)c1nc2ccccc2n(CCCn2c(=O)c(C(=O)c3ccccc3)nc3ccccc32)c1=O	none (no result: M1 antag, M1 agonist)
COc1cccc(OC)c1C(=O)OCC(=O)Nc1ccc(OC(F)(F)F)cc1	Cav3 T inh -4.8 (no result: M1 antag, M1 agonist)
Cc1ccc(C)c(N2CCN(C(=O)CC3Sc4ccccc4NC3=O)CC2)c1 (centres undefined)	Cav3 T inh -6.9 (no result: PTK2B oligo ant)
Nc1ncc(Br)cc1S(=O)(=O)NCCC(=O)Nc1cccc(Cl)c1	none (no result: M1 antag, M1 agonist)
O=C(CSc1cccs1)Nc1ccc2ccccc2c1	Cav3 T inh -5.3 (no result: M1 antag, M1 agonist)
CCCCNC(=O)c1sc2ncnc(N3CCc4ccccc4C3)c2c1C	Cav3 T inh -5.11 (no result: M1 antag, M1 agonist)
COc1ccc(Cl)cc1S(=O)(=O)N1CCN(c2ccc(F)cc2)CC1	Cav3 T inh -3.7
CCc1ccc(N2C(=O)C3ON(c4ccccc4)C(c4ccco4)C3C2=O)cc1 (centres undefined)	none
Cc1cc(C)c(S(=O)(=O)n2ccc(-c3ccc(OCCN(C)c4ccccn4)cc3)n2)c(C)c1	none (no result: M1 antag, M1 agonist)
CC(Oc1ccc(Cl)cc1Cl)C(=O)Nc1ccc2oc(-c3ccncc3)nc2c1 (centres undefined)	PTK2B oligo ant -3.23
Cc1ccc(C)c(N2CCN(C(=O)Cc3cn(C)c4ccccc34)CC2)c1	Cav3 T inh -5.4 (no result: M1 antag, M1 agonist)
CCC(C)(C)NC(=O)/C=C/c1cccs1	none (no result: M1 antag, M1 agonist, Cav3 T inh)
COc1c(S(=O)(=O)N2CCN(c3ccc(F)cc3)CC2)ccc(Cl)c1Cl	none (no result: M1 antag, M1 agonist)
C=CCn1cc(C(=O)NCc2ccco2)c(=O)c2cc(S(=O)(=O)N3CCCCCC3)ccc21	Cav3 T inh -4.9
CC1=C(C(=O)OCc2ccccc2)C(c2ccc(Cl)cc2Cl)NC(=O)N1CCCC(=O)O (centres undefined)	none (no result: M1 antag, M1 agonist, PTK2B oligo ant)
CSc1ccccc1C(=O)Nc1cccc(C)c1	none (no result: M1 antag, M1 agonist)
COc1ccccc1NC(=O)N(Cc1ccc2c(c1)OCO2)Cc1nc2ccccc2c(=O)[nH]1	PTK2B oligo ant -4
COc1ccc(CNC(=O)C2CCCN(c3nc4ccccc4o3)C2)c(OC)c1 (centres undefined)	none
COC(=O)c1ccc[n+](CCc2c[nH]c3ccccc23)c1	none (no result: M1 antag, M1 agonist, PTK2B oligo ant)
COc1cccc(NC(=O)CSc2nc3c(c(=O)n2C)SC(C)C3)c1 (centres undefined)	none (no result: PTK2B oligo ant)
CC(C)(C)C(=O)c1sc2nc(-c3cccs3)cc(C(F)(F)F)c2c1N	Cav3 T inh -8.3 (no result: M1 antag, M1 agonist)
Cc1c(C)n(CC(O)CN2C(=O)c3ccccc3S2(=O)=O)c2ccccc12 (centres undefined)	Cav3 T inh -6.8 (no result: M1 antag, M1 agonist)
COc1ccc(-c2noc(CN(C)S(=O)(=O)c3ccccc3)n2)cc1OC	none
Cc1ccc(C)c(N(C(=O)Cc2cccs2)C(C(=O)NC2CCCC2)c2ccc(C)o2)c1 (centres undefined)	none (no result: M1 antag, M1 agonist)
Cc1cccc(-c2noc(CN(C(=O)c3ccc(Br)o3)C(C)C)n2)c1	Cav3 T inh -4.7
Cc1cccc(C(=O)N2CCN(Cc3ccc4c(c3)OCO4)CC2)c1	none (no result: PTK2B oligo ant)
CC(=O)N1c2ccccc2C(=O)C1N1CCCCC1 (centres undefined)	none
O=C(c1cc2c(s1)CCCC2)N1CCN(Cc2ccc3c(c2)OCO3)CC1	Cav3 T inh -3.92
NC(=S)n1[nH]c(-c2ccc([N+](=O)[O-])cc2)c(N=Nc2ccc(O)cc2)c1=O	PTK2B oligo ant -3.61 (no result: M1 antag, M1 agonist, Cav3 T inh)
Cn1nc(C(F)(F)F)c(/C=N/OC(=O)c2ccccc2Cl)c1SCc1ccccc1Cl	Cav3 T inh -6.6 (no result: M1 antag, M1 agonist)
O=C(OCc1nc2ccccc2s1)c1cccs1	Cav3 T inh -5.2
COc1ccc(CC(=O)c2ccc(O)cc2O)cc1	none (no result: M1 antag, M1 agonist, PTK2B oligo ant)
CC1=C(C(=O)Nc2ccccc2)C(c2ccco2)C(C#N)=C(SCC(=O)OC(C)C)N1 (centres undefined)	Cav3 T inh -4.9
Cc1ccc(S(=O)(=O)c2ccc(Cl)cc2)cc1S(=O)(=O)N1CCOCC1	Cav3 T inh -3.6
CC(C)COc1ccc(CSCCNC(=S)Nc2ccccc2)cc1	Cav3 T inh -4.1 (no result: M1 antag, M1 agonist)
CCOc1ccc(C2Sc3ccccc3NC3=C2C(=O)OC3)cc1 (centres undefined)	Cav3 T inh -4.1 (no result: M1 antag, M1 agonist)
O=c1c(-c2ccc3c(c2)OCCO3)coc2cc(O)cc(O)c12	PTK2B oligo ant -3.7
CCOc1ccccc1NC(=O)C1CCCN(S(=O)(=O)c2ccc(OC)c(C)c2)C1 (centres undefined)	Cav3 T inh -4.6
Cc1c(C(=O)NCc2ccc3c(c2)OCO3)oc2ccc(S(=O)(=O)N3CCC(C)CC3)cc12	Cav3 T inh -4.8 (no result: M1 antag, M1 agonist)
CCCn1c(C)nc2c(c1=O)c1nc3ccccc3nc1n2-c1ccc2c(c1)OCCO2	none (no result: Cav3 T inh, PTK2B oligo ant)
CCN(CC)c1ccc2cc(C=O)c(=O)oc2c1	Cav3 T inh -9 (no result: M1 antag, M1 agonist)
CC(=O)N(CCC(c1ccccc1)c1ccco1)Cc1cccs1 (centres undefined)	Cav3 T inh -7.4 (no result: M1 antag, M1 agonist)
O=C1NC(c2ccccc2)(C(F)(F)F)C(=O)N1Cc1cccnc1 (centres undefined)	none
Cc1nc(-c2ccc(Cl)cc2)sc1C1(C)CC(c2cccc([N+](=O)[O-])c2)=NO1 (centres undefined)	none (no result: M1 antag, M1 agonist, PTK2B oligo ant)
COc1ccc(/C=C2\C(=O)N(c3c(Cl)cc(Cl)cc3Cl)N=C2NC(=O)c2cccc([N+](=O)[O-])c2)cc1	PTK2B oligo ant -3.66 (no result: M1 antag, M1 agonist, Cav3 T inh)
COc1ccc(-n2c(Cc3cccn3C)nnc2SCC(=O)Nc2ccc(Cl)cc2)cc1	Cav3 T inh -4.5 (no result: PTK2B oligo ant)
CC(=O)C(=Nc1ccc(Cl)cc1Cl)NNc1cccc(Cl)c1	none (no result: M1 antag, M1 agonist)
O=C(N/N=C/c1ccc(O)c(O)c1O)/C(=C/c1ccc([N+](=O)[O-])cc1)NC(=O)c1ccccc1	none (no result: M1 antag, M1 agonist)
